G9a inh: blocks human histone lysine methyltransferase G9a; Q96KQ7; G9a H3K9 monomethylation, AlphaScreen, 2 h; Potency, µM (highest dose often 102 µM), usual class: inhibitors; 350,000 compounds, 8.8% hits; also: nearly all actives have a fitted effect of over 75% in size
Target sequence (Q96KQ7 913-1193 limits assumed): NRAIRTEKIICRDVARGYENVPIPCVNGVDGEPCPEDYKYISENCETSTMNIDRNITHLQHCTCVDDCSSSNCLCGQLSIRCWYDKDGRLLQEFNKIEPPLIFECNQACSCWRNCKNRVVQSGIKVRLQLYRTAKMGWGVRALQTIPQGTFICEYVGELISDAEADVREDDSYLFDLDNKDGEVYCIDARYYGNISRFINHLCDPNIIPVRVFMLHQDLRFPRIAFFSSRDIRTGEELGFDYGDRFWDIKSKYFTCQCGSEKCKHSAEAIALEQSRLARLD
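G9a (20 nM) was preincubated 15 min with compound, then reacted 2 h at room temperature with 500 nM biotin-H3K9 peptide and 20 µM SAM. Monomethyl-H3K9 detected by AlphaScreen using anti-H3K9me1 antibody.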
Sfp PPTase inh: blocks B. subtilis Sfp PPTase activity; Biochemical Sfp PPTase activity, qHTS; Potency, µM, actives largely listed as inhibitors; 310,000 compounds, 3.5% hits;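 also: the enzyme is Sfp with the accession as filed and its product quenches rhodamine fluorescence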
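With Hepes-Na pH 7.6 buffer containing 10 mM MgCl2, Sfp (15 nM) modified BHQ-2-YbbR (12.5 uM) using rhodamine-CoA (5 uM). Two reads 30 minutes apart at 525/598 nm yielded each well's rate.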
BAZ2B block: BAZ2B (human) inhibition; Potency, µM (doses to about 114 µM), usual class: inhibitors; AlphaScreen BAZ2B-H3K14Ac peptide displacement; 360,000 compounds, 4.4% hits; Q9UIF8; AID 504333; also: nearly all actives have a fitted effect of over 60% in size
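Complex of BAZ2B and biotin-H3K14Ac (50 nM apiece) forms over 30 min at RT, then faces library compounds up to 110 uM for another 30 min; AlphaScreen beads added, 20 min dark incubation, luminescence read.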
JMJD2A Tudor inh: blocks the human JMJD2A Tudor domain; AlphaScreen JMJD2A-Tudor / H3K4me3 peptide binding; Potency, µM (top dose mostly 114 µM), actives largely listed as inhibitors; O75164; 390,000 compounds, 4.4% hits; also: nearly all actives have a fitted effect of over 50% in size
PLK1 PBD inh: PLK1 (human) polo-box domain binding inhibition; P53350; Plk1 PBD binding of FITC phosphopeptide, fluorescence polarization; Potency, µM, actives largely listed as inhibitors; 360,000 compounds, 2.8% hits; also: series mostly up to about 57 µM; nearly all actives have a fitted effect of over 65% in size
HP1b chromo inh: HP1-beta chromodomain-methylated histone interaction inhibition; AlphaScreen HP1-beta / biotin-H3K9me3 peptide binding; P83916; 390,000 compounds, 0.56% hits; Potency, µM (doses to about 114 µM), actives largely listed as inhibitors; also: nearly all actives have a fitted effect of over 70% in size
Target sequence (P83916 whole entry, looked up): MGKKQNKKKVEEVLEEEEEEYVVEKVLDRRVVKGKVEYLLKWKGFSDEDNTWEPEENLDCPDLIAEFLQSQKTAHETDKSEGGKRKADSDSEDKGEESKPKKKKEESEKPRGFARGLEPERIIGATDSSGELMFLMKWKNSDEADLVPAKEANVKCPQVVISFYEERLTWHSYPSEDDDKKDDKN
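HP1-beta protein (50 nM final) preincubated 30 min at room temperature with biotinylated H3(1-18)K9me3 peptide (50 nM) in PBS pH 7.4, 0.01% Tween-20, then compound added for 30 min. AlphaScreen streptavidin donor/nickel chelate acceptor beads (10 ug/mL final), 30 min dark, luminescence read.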
Each line names hits and unclear results; the compound was inactive in the other large screens. A selection: hits, their analogues and other compounds. The true share with any hit is near 12%. Calls follow the shape of the dose curve; as a rule, active = well fitted curve in the direction sought with a large enough effect; inconclusive = small, poorly fitted or top-dose-only effect, or another doubt; inactive = no such curve, though single readings can be large; an effect the other way counts as inactive or inconclusive.

CC1CCCCC12NC(=O)N(CC(=O)N1CCN(Cc3ccc(C#N)cc3)CC1)C2=O (stereo unspecified)	none (no result: Sfp PPTase inh)
Cc1ccc(-c2noc(CN(C3CCCCC3)S(=O)(=O)c3ccc(C)cc3)n2)cc1	none (no result: Sfp PPTase inh, PLK1 PBD inh)
Cc1cccc(NCc2ccc(N(C)C)cc2)n1	G9a inh 50µM, BAZ2B block 40µM, JMJD2A Tudor inh 50µM, HP1b chromo inh inconclusive
CC(C)C(=O)N1CCN(c2ccccc2NC(=S)NC(=O)Cc2ccccc2)CC1	none (no result: G9a inh, Sfp PPTase inh, BAZ2B block)
COCc1cc(C)n(CC(=O)N/N=C/c2ccc(-c3ccc(Cl)c(C(=O)O)c3)o2)c(=O)c1C#N	Sfp PPTase inh inconclusive, BAZ2B block inconclusive, JMJD2A Tudor inh inconclusive
Cc1[nH]c2ccccc2c1NC(=O)CN1CCN(c2cccc(C(F)(F)F)c2)CC1	G9a inh inconclusive, BAZ2B block 50.1µM, JMJD2A Tudor inh inconclusive
COc1ccc(CCN2C(=O)C(O)=C(C(C)=O)C2c2ccccc2OC)cc1OC (stereo unspecified)	JMJD2A Tudor inh inconclusive
O=C(C1CCCN(S(=O)(=O)c2cccc3cccnc23)C1)N1CCN(c2ccc(F)cc2)CC1 (stereo unspecified)	none
Cn1c(SCC(=O)c2ccccc2)nnc1C1CC1	G9a inh 40µM, Sfp PPTase inh 56µM, PLK1 PBD inh inconclusive
COc1ccc(C2c3cccn3CCN2S(=O)(=O)c2ccc([N+](=O)[O-])cc2)cc1 (stereo unspecified)	G9a inh 12.6µM, BAZ2B block inconclusive (no result: Sfp PPTase inh, PLK1 PBD inh)
O=C(c1cnc(N2CCN(c3ncccn3)CC2)c2ccccc12)N1CCN(c2ncccn2)CC1	none
COc1cccc(CN(Cc2ccco2)c2cnc(S(C)(=O)=O)nc2C(=O)Nc2cccc(Cl)c2C)c1	G9a inh inconclusive, BAZ2B block inconclusive (no result: Sfp PPTase inh, PLK1 PBD inh)
CCOC(=O)c1sc(NC(=O)c2ccco2)c(C#N)c1C	G9a inh 45µM, PLK1 PBD inh inconclusive
CCN(C(=O)Cn1cnc2c1c(=O)n(C)c(=O)n2C)c1ccccc1C	none (no result: Sfp PPTase inh, PLK1 PBD inh)
CCOC(=O)C1CCCN(C2=NC(=O)/C(=C/c3ccc(OC)cc3OC)S2)C1 (stereo unspecified)	G9a inh 25µM, Sfp PPTase inh 45µM, PLK1 PBD inh 19µM
CC1=Nn2c(nnc2-c2ccccc2Cl)SC1	G9a inh 22.4µM
CC1(C)CC(N2CCOCC2)=CC(=[N+]2CCOCC2)C1	G9a inh 40µM, JMJD2A Tudor inh inconclusive, HP1b chromo inh inconclusive
CCOC(=O)C1(C)CCCN(C(=O)c2ccc(F)cc2Cl)C1 (stereo unspecified)	none (no result: G9a inh, Sfp PPTase inh, BAZ2B block, JMJD2A Tudor inh, HP1b chromo inh)
Nc1ccc(N(CCO)CCO)cc1	G9a inh 11µM, Sfp PPTase inh 13µM, BAZ2B block 50µM, JMJD2A Tudor inh 8.9µM, PLK1 PBD inh inconclusive, HP1b chromo inh inconclusive
COCCNc1ncncc1-c1ccccc1OC	none (no result: BAZ2B block, JMJD2A Tudor inh, PLK1 PBD inh, HP1b chromo inh)
CC(NC(=O)CN1CCc2ccccc21)c1ccccc1 (stereo unspecified)	G9a inh 25µM
COc1ccccc1-c1cncnc1NCc1cnc(C)cn1	Sfp PPTase inh 79µM (no result: BAZ2B block, JMJD2A Tudor inh, PLK1 PBD inh, HP1b chromo inh)
CCOC(=O)c1c(CN2CCOCC2)n(C)c2cc(Br)c(O)c(CN(C)C)c12	G9a inh 11.2µM, BAZ2B block inconclusive
COc1ccc(S(=O)(=O)n2oc(=O)cc2-c2ccccc2)cc1	G9a inh 39.8µM, BAZ2B block 56.2µM
O=C(COC(=O)CCC(=O)c1cccs1)NCCc1ccccc1	none (no result: G9a inh, Sfp PPTase inh, BAZ2B block)
O=C(Nc1cccc(F)c1)N1CC[C@@]2(CCCN(S(=O)(=O)c3ccccc3)C2)C1	none (no result: BAZ2B block, JMJD2A Tudor inh, PLK1 PBD inh, HP1b chromo inh)
Cc1ccc(C)c(-n2c(Cc3cccs3)n[nH]c2=S)c1	G9a inh 1.6µM, JMJD2A Tudor inh 10µM
COc1cccc(S(=O)(=O)N(C)C[C@H]2OCc3cnnn3CCCC(=O)N([C@@H](C)CO)C[C@@H]2C)c1	none (no result: G9a inh, Sfp PPTase inh, BAZ2B block, JMJD2A Tudor inh, HP1b chromo inh)
CCc1cccc(NC(=O)CCc2nc3sc4c(c3c(=O)[nH]2)CCCC4)c1	BAZ2B block 71µM, JMJD2A Tudor inh inconclusive (no result: Sfp PPTase inh)
COc1ccc(/C=C/C(=O)c2ccc(O)cc2O)cc1OC	none (no result: BAZ2B block, JMJD2A Tudor inh, PLK1 PBD inh, HP1b chromo inh)
